Assay outcomes (PubChem)
PLCg1 inh: PLC-gamma1 (human) inhibition, primary screen. purified PLC-gamma1, fluorogenic substrate, fluorescence. inhibition, % at 12.2 µM. P19174. 370,000 tested, 0.84% active. AID 720700; in the data active means inhibition above about 9.5%
sPLA2-III inh: Inhibits HGIII-sPLA2 liposome hydrolysis, primary screen; QFRET BODIPY PC-A2 liposome hydrolysis, fluorescence; 370,000 tested, 0.56% active; inhibition, % at 12.2 µM;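 active means inhibition above mean plus 3 SD of compounds lying within the high and low control bounds, cut at about 19% in these data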;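 further: 0% = median of test compound wells and 100% = no enzyme DMSO wells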
AHR activator: activates the human aryl hydrocarbon receptor; activation, % at 5 µM; 320,000 tested, 2.5% active; AHR-responsive luciferase reporter cells, luminescence; P35869; in the data active means activation above about 47%;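 further: 0% = vehicle wells and 100% = reference agonist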
Target sequence (P35869 whole entry, looked up): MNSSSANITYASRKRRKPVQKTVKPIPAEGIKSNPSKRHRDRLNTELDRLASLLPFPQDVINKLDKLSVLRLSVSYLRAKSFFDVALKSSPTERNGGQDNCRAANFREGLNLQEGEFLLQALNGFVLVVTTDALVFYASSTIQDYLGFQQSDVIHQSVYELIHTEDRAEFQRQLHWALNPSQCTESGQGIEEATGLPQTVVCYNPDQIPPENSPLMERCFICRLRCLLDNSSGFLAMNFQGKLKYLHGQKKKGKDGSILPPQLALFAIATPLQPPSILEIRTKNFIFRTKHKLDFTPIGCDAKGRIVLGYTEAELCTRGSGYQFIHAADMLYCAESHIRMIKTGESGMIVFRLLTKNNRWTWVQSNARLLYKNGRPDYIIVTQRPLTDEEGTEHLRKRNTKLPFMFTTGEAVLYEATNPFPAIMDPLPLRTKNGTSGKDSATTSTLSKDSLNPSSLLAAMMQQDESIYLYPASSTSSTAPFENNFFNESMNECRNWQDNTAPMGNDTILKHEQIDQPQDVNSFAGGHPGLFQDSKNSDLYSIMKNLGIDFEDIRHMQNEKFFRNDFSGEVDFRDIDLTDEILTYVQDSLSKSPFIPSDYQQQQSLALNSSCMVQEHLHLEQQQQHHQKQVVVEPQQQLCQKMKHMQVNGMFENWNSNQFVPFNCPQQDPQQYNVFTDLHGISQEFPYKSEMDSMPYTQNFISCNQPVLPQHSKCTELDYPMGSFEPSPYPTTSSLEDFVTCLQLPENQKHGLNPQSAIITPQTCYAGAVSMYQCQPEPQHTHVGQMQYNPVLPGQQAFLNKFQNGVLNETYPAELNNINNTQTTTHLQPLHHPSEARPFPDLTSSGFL
CR mimetic SO: lowers age-related superoxide in aged yeast cells; superoxide response (% of plate mean), % at 10 µM; AID 2690; S. cerevisiae aged cells, superoxide DHE fluorescence; hits give low values; 330,000 tested, 0.18% active;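 active means superoxide response under a set limit, about three screen SD below normal, cut at about 65% in these data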;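 further: yeast aged for seven days with compound at 30 °C before DHE staining; 100% = average MFI of all compound-treated wells on the plate with controls excluded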
PLC-beta3 inh: PLC-beta3 (human) inhibition, primary screen. Q01970. Purified PLC-beta3, fluorogenic substrate, fluorescence. inhibition, % at 12.2 µM. 370,000 tested, 0.18% active. AID 720704; in the data active means inhibition above about 11%;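 further: 0% = median of compound wells on plate and 100% = full blocker control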
HIF act: HIF pathway transcriptional activation; U2OS HRE-luciferase reporter, luminescence; normalized: DMSO 0%, desferrioxamine 100%; activation, % at 7.5 µM (by protocol); 300,000 tested, 0.32% active; AID 1910;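 active means mean activation of at least 10% of the iron chelator positive control signal, with at least half of replicates also reaching 10%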
An asterisk follows results filed as active; . = not tested or not shown. Only some compounds are listed: those with a hit (about 3.9% of all), similar ones and a draw of the others.

SMILES	PLCg1 inh	sPLA2-III inh	AHR activator	CR mimetic SO	PLC-beta3 inh	HIF act
Cc1cc(S(=O)(=O)N2CCOCC2)ccc1OCC(=O)NCc1ccccn1	2.2	12.3	-2.1	89.8	-9.3	0.2
COC(=O)[C@]12C[C@H](CC(=O)NCC3CCCCC3)C(=O)N(Cc3ccco3)C1=C[C@H](C(C)C)O[C@@H]2C1CC1	-0.5	-8.7	.	.	2.6	.
Cc1ccc(C(=O)NC2CCCCN(Cc3ccc(Cl)cc3)C2=O)c(C)c1 (stereo not given)	1.3	0.1	.	.	-4.4	.
Cn1nc(C(=O)Nc2ccc(Br)cc2)cc1C(=O)Nc1ccc(Br)cc1	3.0	-5.0	64.8*	109.1	4.0	1.1
O=C(c1ccccc1-c1nc(-c2ccc(F)cc2)no1)N1CCCC1	1.4	0.6	50.2*	105.8	0.6	0.1
CCOc1ccccc1N1CC(C(=O)N(C)Cc2cccnc2)CC1=O (stereo not given)	2.0	2.0	3.3	88.3	-5.5	0.0
Cc1c(C(=O)NCc2ccc(C(C)C)cc2)sc(=O)n1Cc1ccc(S(=O)(=O)N(C)C)cc1	1.8	-8.7	.	.	-1.8	.
Cc1nn2c(-c3ccc(F)cc3)ccnc2c1Cl	-9.8	1.3	58.2*	100.0	-20.0	0.8
O=C(Nc1cccc2ccccc12)N1CC=C(c2ccccc2)CC1	-62.6	4.8	54.2*	104.9	-72.5	-1.3
Cc1ccccc1NC(=O)Cc1nc(COC(=O)COc2cccc(C)c2C)cs1	11.7*	-67.6	-2.2	110.5	-10.5	0.0
CC(C)(C)C1CCC(=NNC(=O)C(=O)NC2CCCCC2)CC1 (stereo not given)	2.8	15.6	0.6	97.0	-4.1	0.2
CCCCCCn1nc(C(=O)Nc2nc3c(s2)CCCC3)c2ccccc2c1=O	-3.0	8.7	6.0	96.5	-1.8	10.3*
COc1cc2ccccc2cc1C(=O)Nc1ccccc1Cl	-75.5	-37.3	52.9*	109.8	-103.5	5.1
CCOC(=O)[C@@]12CCC3=C1N(CCC3)C(=O)[C@H](CC(=O)N1CCCCC1)C2	2.5	13.7	.	.	-3.2	.
COc1cc(CNCc2cccs2)ccc1OCc1ccccc1	6.7	-20.2	5.2	95.4	6.6	0.6
CN1CCc2nc(SCC(=O)Nc3ccc(F)cc3)c(C#N)cc2C1	.	.	67.5*	91.9	.	2.6
C=CC[C@H](CC(=O)N(CCO)Cc1ccccc1)C(=O)N[C@@H](C)COC(=O)[C@H](CC=C)CC(=O)OC(C)(C)C	-1.7	-4.2	1.4	83.6	-0.6	.
COc1ccccc1C(=O)NNC(=O)c1ccc(Br)o1	-0.9	3.5	55.2*	118.6	-10.2	1.2
O=C(CSc1ccc2nnc(-c3ccccn3)n2n1)Nc1ccc2c(c1)OCO2	3.7	8.7	53.0*	106.5	3.3	-0.3
O=C(N/N=C/c1c[nH]c2ccccc12)c1cccc(Cl)c1	-16.3	-12.8	52.3*	108.4	-25.2	1.2
Cc1ccc(Nc2nc(Cl)nc(N(C)C#N)n2)cc1	2.1	1.0	54.7*	96.1	1.8	0.0
CC(C)NC(=S)N/N=C/c1c[nH]c2ccccc12	-1.6	8.2	128.6*	123.8	-2.0	2.0
N#CC1=C(N)SC(N)=C(C#N)C1CCc1ccccc1	-56.7	-25.7	86.0*	100.2	-60.7	-0.2
CCOC(=O)c1c(C)n(CCOc2ccccc2)c2ccc(O)cc12	4.0	5.1	51.0*	87.6	-7.8	1.8
CCN(CC)C(=O)CC[C@H]1CC[C@]2(CCCN(Cc3ccc(Br)cc3)C2)O1	4.6	15.9	.	.	4.3	.
SMILES	PLCg1 inh	sPLA2-III inh	AHR activator	CR mimetic SO	PLC-beta3 inh	HIF act
C[C@@H]1CCCCO[C@@H](CN(C)Cc2ccc(C(=O)O)cc2)[C@@H](C)CN([C@H](C)CO)C(=O)c2cc(NS(C)(=O)=O)ccc2O1	-2.5	-0.5	.	.	-4.3	.
CC1CC1C(=O)Nc1nc(-c2cccs2)c(-c2cccs2)s1 (stereo not given)	-96.8	6.9	78.2*	89.8	-102.8	0.7
Cc1c(C(=O)Nc2cccc(N(C)S(C)(=O)=O)c2)cccc1[N+](=O)[O-]	13.6*	-4.0	9.9	87.1	14.4*	0.3
NNc1nc2ccc(F)cc2s1	-24.6	13.5	76.7*	85.8	-23.6	1.7
CCOC(=O)c1c(CCl)nc2ccccc2c1C	2.5	4.9	32.2	89.3	-3.1	-1.0
CCN(CC)C(=O)O[C@H]1CC[C@@]23CCCN2C(=O)CCC[C@H]3[C@H]1C	-1.8	10.1	.	.	4.2	.
Cc1cc(Nc2ncc(Cl)cc2Cl)n[nH]1	3.4	-1.3	54.4*	101.6	1.5	0.7
CC(=O)N1c2cc(S(=O)(=O)Nc3c(C)n(C)n(-c4ccccc4)c3=O)c(Br)cc2CC1C (stereo not given)	0.3	-0.4	.	.	0.3	.
O=C(CSc1n[nH]c(-c2cccnc2)n1)Nc1ccccc1C(F)(F)F	1.2	2.8	0.9	106.4	-1.9	0.6
CCOc1ccc(N(C)S(=O)(=O)c2ccc3[nH]cc(C(=O)NCC4CCCO4)c(=O)c3c2)cc1 (stereo not given)	1.1	0.2	56.4*	105.2	1.7	-0.4
Cc1ccc2nc(C)cc(Nc3ccc4c(c3)OCCO4)c2c1	1.4	-6.6	69.4*	96.8	2.2	-0.4
CC(C)C(=NO)c1ccccc1	-0.8	6.3	.	.	-5.3	.
Cc1ccc(S(=O)(=O)N2CCC(C(=O)NCCCN3CCOCC3)CC2)cc1C	-2.1	1.7	-1.4	103.9	2.3	-2.3
Cc1ccccc1NC(=O)c1ccc2nccnc2c1	-0.2	0.9	-2.0	89.5	-5.8	0.4
Cc1onc(-c2c(F)cccc2Cl)c1C(=O)Nc1nc2ccccc2[nH]1	3.5	3.9	48.4*	91.1	-5.5	-0.2
CC(=O)c1cc(-c2cc3ccccc3o2)c(=O)n2c1CCC2	-34.3	0.2	.	.	-46.1	.
O=C(NC(=O)c1cc([N+](=O)[O-])ccc1Cl)C1=C(N2CCCC2)COC1=O	1.6	8.8	0.9	131.9	1.0	.
CSc1ncc(Cl)c(C(=O)NCc2cccnc2)n1	1.1	-2.9	.	92.4	5.8	-4.5
CCOc1ccc(OCCn2c(=S)[nH]c3ccccc32)cc1	0.0	7.1	.	96.0	-3.8	-1.2
COc1ccc(/C=N/NC(=O)c2sc(C)nc2C)cc1	-9.4	0.4	55.9*	110.0	-10.2	0.1
O=C(Nc1cc(Cl)ccc1-n1cncn1)c1cc(F)c(F)c(F)c1F	-0.7	5.8	55.8*	117.3	0.6	-0.1
COc1ccc(OC)c2sc(NC(=O)c3ccc(Cl)s3)nc12	-2.1	1.7	30.3	145.7	-3.1	-0.1
COc1ccc(N2CCN(C(=O)COc3ccc4c(C)c(C)c(=O)oc4c3C)CC2)cc1	.	.	1.7	102.0	.	51.2*
COc1ccc(CCN2C(=O)CS/C2=N\NC(=O)c2ccc(C(C)(C)C)cc2)cc1OC	5.9	-15.2	43.1	100.4	7.4	-0.7
CCCC(=O)Nc1nc(-c2ccccc2)ns1	-3.7	0.4	69.9*	95.0	2.1	.
CCCOc1ccc(Cn2c(=O)oc3ccc(C)cc32)cc1OC	6.3	3.5	5.8	107.2	13.1*	0.1
